# This is a sample that favours compounds with a hit; in the whole collection about 2.4% have one here.
# D2 PAM-1: human D2 receptor positive allosteric modulation. DiscoveRx D2 beta-arrestin cells, luminescence, 90 min; 100% = 57 uM dopamine signal. potentiation, % (test concentration not listed). actives 0.23% (n = 360,000); in the data active means potentiation above about 50%
# Target sequence (P14416 whole entry, looked up): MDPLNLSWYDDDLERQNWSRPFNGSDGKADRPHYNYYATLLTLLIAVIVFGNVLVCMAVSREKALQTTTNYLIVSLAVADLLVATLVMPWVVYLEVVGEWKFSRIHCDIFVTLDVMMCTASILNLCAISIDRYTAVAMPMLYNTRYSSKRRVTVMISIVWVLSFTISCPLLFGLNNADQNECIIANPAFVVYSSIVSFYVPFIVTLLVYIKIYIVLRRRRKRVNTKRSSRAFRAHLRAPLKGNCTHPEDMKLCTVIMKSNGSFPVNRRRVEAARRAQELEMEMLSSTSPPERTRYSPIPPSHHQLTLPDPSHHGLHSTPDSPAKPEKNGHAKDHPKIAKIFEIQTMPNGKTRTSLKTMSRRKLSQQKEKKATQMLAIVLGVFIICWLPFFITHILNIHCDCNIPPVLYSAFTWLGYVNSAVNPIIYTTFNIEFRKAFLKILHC
#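 PathHunter D2 cells, attached overnight at 37 deg C, received compound in DMSO plus dopamine at EC20 (50 nM final) for 90 min at 37 deg C. Beta-arrestin recruitment was read as luminescence after 1 h with detection reagent at ambient temperature.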
# D2 ag-1: agonists of human D2 dopamine receptor; P14416; HEK293 T-REx D2 cells, calcium flux agonist mode; actives 0.53% (n = 340,000); AID 485358; activation, % at 2 µM;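 active means activation over 3 SD above normal in the single-dose calcium agonist read, cut at about 30% in these data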; further: 0% is about no effect
#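 Agonism scored from kinetic calcium signal (1 read/sec, 180 s) following compound pin transfer, after a 10 s baseline. Cells: HEK293 Trex line expressing inducible D2 receptor coupled to calcium, dye-loaded after overnight culture at 30 C.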
# D2 antagonist: antagonizes the human D2 dopamine receptor; P14416; HEK293 TREx D2 cells, calcium flux, dopamine EC80; inhibition, % at 10 µM; actives 2% (n = 340,000); AID 485344; in the data active means inhibition above about 30%; inactive means below that, where a call was filed; further: 0% is about no effect
#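 Antagonism is scored as inhibition of an EC80 dopamine-evoked calcium signal in a force-coupled, tetracycline-inducible HEK293 T-REx D2 line, with compound present 180 s before agonist.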
# D2 ag-2: activates the human D2 dopamine receptor; P14416; activation, % (concentration not given with the values); actives 0.084% (n = 360,000); DiscoveRx PathHunter D2 beta-arrestin, luminescence, 90 min; 100% = 57 uM dopamine signal; in the data active means activation above about 40%
#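 DiscoveRx PathHunter D2 beta-arrestin cells (2,100/well) attached overnight, then compound-stimulated 90 min at 37 C in HBSS/10 mM HEPES/0.1% Tween-20 buffer; beta-galactosidase complementation read by luminescence after 1 h at ambient temperature. Dopamine 57 uM final (EC100) as control.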
# D2 PAM-2: positive allosteric modulators of human D2 dopamine receptor | P14416 | HEK293 T-REx D2, calcium flux, EC20 dopamine potentiation | potentiation, % at 10 µM | actives 0.34% (n = 340,000) | AID 485347;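 active means potentiation over 3 SD above the plate norm, cut at about 30% in these data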; further: 0% is about no effect
#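 Primary screen. Calcium kinetics in induced HEK293 T-REx D2 cells: compound pre-addition 180 s, EC20 dopamine, 180 s more.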
# * hit, by the source's call; / = not tested or not shown.
SMILES,D2 PAM-1,D2 ag-1,D2 antagonist,D2 ag-2,D2 PAM-2
CCCCc1nn2c(=O)cc(COC(=O)c3ccco3)nc2s1,/,0,/,/,/
Cc1ccccc1CSCCNC(=O)CN(c1ccccc1)S(=O)(=O)N(C)C,/,0,/,/,-1
Cc1ccc(Cl)cc1NC(=O)Nc1cn(CC(C)C)c(=O)c2ccccc12,/,0,/,/,-7
CCOC(=O)/C=C/C(=O)Nc1ccc(S(=O)(=O)N2CCCCCC2)cc1,-5,0,31*,-3,13
CN(c1ccccc1)S(=O)(=O)c1cccc(C(=O)NCc2ccccc2CN2CCCC2)c1,-33,0,39*,-2,-31
C=CCC1c2cccc(C(=O)O)c2C(=O)N1c1cccc(C)c1 (configuration not stated),4,0,32*,1,9
Cn1c(=O)n(Cc2ccccc2)c(=O)c2c1nc1n2CCCN1Cc1ccccc1,6,0,1,-3,20
COC(=O)COc1ccc2c(-c3cccc([N+](=O)[O-])c3)cc(=O)oc2c1,19,1,50*,1,-7
CCNC(=S)N1CCN(CCN2C(=O)c3cccc4cccc(c34)C2=O)CC1,10,0,44*,0,14
COc1ccc(C(NC(=O)CNC(C)=O)C(=O)Nc2ccc(C(C)C)cc2)cc1 (configuration not stated),-3,0,37*,-1,-5
O=C(Nc1cn(-c2ccccc2)nc1-c1ccc(Cl)cc1)c1ccccc1,-6,-1,-11,-2,7
COc1ccccc1/C=C(\C#N)c1nc(-c2cc3ccccc3oc2=O)cs1,/,2,/,/,2
O=C(c1ccccc1)N1N=C(C(F)(F)F)CC1(O)c1ccccc1 (configuration not stated),-12,-2,-2,1,4
Cc1cc(C(=O)N2CCN(S(=O)(=O)c3ccccc3F)CC2)c(C)o1,-2,0,-2,2,47*
Cc1ccc(NS(=O)(=O)c2ccc3c(c2)CCC(=O)N3)cc1,-2,1,65*,3,-25
Cc1cccc(CCN=c2c([N+](=O)[O-])nn(-c3ccccc3)n2O)c1,6,0,-9,14,-1
CCC1C(=O)N=C(SCC(=O)Nc2cccc3ccccc23)NC1=O (configuration not stated),4,0,6,-1,-9
Cn1c(N2CCN(c3ccccn3)CC2)nc2c1c(=O)n(Cc1ccccc1Cl)c(=O)n2C,-16,/,/,-2,/
COc1cccc(OC)c1OCCCCN1CCC(Cc2ccccc2)CC1,-22,0,76*,0,-27
Cc1oc(-c2ccccc2Cl)nc1CSc1nncn2c1cc1occc12,/,0,/,/,-11
Brc1cccc(OCCCNC2CCCC2)c1,-24,8,58*,-6,-26
Cc1ccc(NC(=O)C(C)N2CCCC2)cc1Cl (configuration not stated),-6,0,33*,1,-19
CCCN(CC(=O)Nc1ccccc1C)C(=O)c1ccc(S(=O)(=O)N2CCCCC2)cc1,-30,-1,5,-2,-8
Cc1ccc(N(CC(=O)NCCSc2nc3ccccc3s2)S(=O)(=O)c2ccccc2)c(C)c1,16,1,55*,1,6
Cc1nnc(C)c2c(C)n(-c3ccc4ncccc4c3)c(C)c12,-3,0,32*,2,1
SMILES,D2 PAM-1,D2 ag-1,D2 antagonist,D2 ag-2,D2 PAM-2
O=C(CCC(=O)N1CCOc2ccc(Cl)cc21)NCCCN1CCOCC1,-8,-1,-12,-2,-6
CCOc1ccccc1NC(=O)Cn1c(=O)n(C(C)C)c(=O)c2oc3ccccc3c21,/,1,/,/,5
CC1CCCN(C2=C(Cl)C(=O)N(c3cccc(Cl)c3)C2=O)C1 (configuration not stated),-5,1,44*,-3,1
CCCS(=O)(=O)c1ncc(Cl)c(C(=O)N2CCN(c3ccc(OC)cc3)CC2)n1,/,0,/,/,0
CC(C)(C)CC(C)(C)NC(=S)NC1CCN(Cc2ccccc2)CC1,-44,1,66*,-4,-24
C[C@H](NC(=O)c1nc[nH]c1C(=O)NC(c1ccccc1)c1ccccc1)C(=O)OC(C)(C)C,-11,/,/,-1,/
Nc1c(C(=O)c2cccs2)oc2ccccc12,-6,0,-10,-2,-6
CC(=O)CCc1ccc(OCCCCN2CCC(Cc3ccccc3)CC2)cc1,-7,0,54*,-1,-26
O=C(c1ccc(N2C(=O)C3CC=C(Cl)CC3C2=O)cc1)N1CCCCC1 (configuration not stated),5,0,38*,-2,-4
O=C(O)c1nc(-c2ccccc2)n(-c2cccc(C(F)(F)F)c2)n1,-5,-1,-15,-2,44*
O=C(CCc1nnc2n(Cc3ccccc3Cl)c(=O)c3ccccc3n12)NCCCN1CCOCC1,-10,1,-8,-1,-5
Cn1cccc1/C=N/n1c(-c2ccco2)n[nH]c1=S,-1,1,4,-1,-1
COc1ccc(-c2cc(N)n(S(=O)(=O)c3c(F)c(F)c(F)c(F)c3F)n2)cc1OC,-11,3,35*,0,-4
O=C(NCc1ccc(F)cc1)c1ccc(NC(=O)N2CC3CCCN3c3ccccc32)cc1 (configuration not stated),/,-1,/,/,10
CCc1ccccc1NC(=O)c1ccc2c(c1)nnn2C1CCCC1,/,0,/,/,-11
Cc1onc(C(=O)Nc2sc3c(c2C#N)CCCC3)c1[N+](=O)[O-],-1,37*,-3,-1,-31
COc1ccc(C(CNC(=O)c2cccc(S(=O)(=O)N3CCCC(C)C3)c2)N(C)C)cc1 (configuration not stated),-6,0,76*,1,-34
CCc1cc2c(N[C@@H](Cc3c[nH]c4ccccc34)C(=O)O)ncnc2s1,2,0,21,-2,8
O=C(Cn1c(=O)n(Cc2ccco2)c(=O)c2sc3ccccc3c21)Nc1ccccc1C(F)(F)F,/,1,/,/,-2
CCOC(=O)N1CCc2c(sc3c2c(=O)n(Cc2ccccc2)c(=O)n3CC(=O)Nc2ccc(C)c(C)c2)C1,/,1,/,/,-5
CCCCOC(=O)C1=C(C)NC(=O)NC1c1cccc([N+](=O)[O-])c1 (configuration not stated),-4,-1,24,-4,0
COc1ccc(CNc2nc(NCc3ccc(OC)cc3)n(C(=O)c3ccccc3[N+](=O)[O-])n2)cc1,-1,1,31*,-3,10

# Source: PubChem (National Center for Advancing Translational Sciences (NCATS))
